# Where “and” joins values, the source holds several entries; their conditions need not be identical. Equal entries are not always repeated. About 2,000 (36%) of roughly 5,500 compounds were called active. Roughly 18% stayed inconclusive and do not appear here. Some of the results follow. Unmarked numbers belong to inactive results. Rule as the data show it: active = normalized growth mostly below about 0.91 (no sharp cut-off); inconclusive = no clear call, values can overlap the other calls; inactive = mostly above about 0.92.
# Assay: chemical genetic growth profiling, strain panel (AID 1159580);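 also: tested at 20 µM; growth read once vehicle control cultures reached saturation at 30 °C; 1 = growth at the plate median or of vehicle wells; lower values mean less growth of the strain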
# Settings: growth OD
# [1] = S. cerevisiae deletion strains, locus YAL013W, strain DEP1, hits give low values
# [2] = S. cerevisiae deletion strains, locus YAL040C, strain CLN3, hits give low values
# [3] = S. cerevisiae deletion strains, locus YCL061C, strain MRC1 (second series), hits give low values
# [4] = S. cerevisiae deletion strains, locus YDR150W, strain NUM1, hits give low values
# [5] = S. cerevisiae deletion strains, locus YDR363W, strain ESC2, hits give low values
# [6] = S. cerevisiae deletion strains, locus YER002W, strain NOP16, hits give low values
# [7] = S. cerevisiae deletion strains, locus YGR078C, strain PAC10, hits give low values
# [8] = S. cerevisiae deletion strains, locus YJR075W, strain HOC1, hits give low values
# [9] = S. cerevisiae deletion strains, locus YNL175C, strain NOP13, hits give low values
# [10] = S. cerevisiae deletion strains, locus YNL197C, strain WHI3, hits give low values
# [11] = S. cerevisiae deletion strains, locus YNL224C, strain SQS1, hits give low values
# [12] = S. cerevisiae deletion strains, locus YNL322C, strain KRE1, hits give low values
# [13] = S. cerevisiae deletion strains, locus YOR083W, strain WHI5 (second series), hits give low values
# [14] = S. cerevisiae deletion strains, locus YMR263W, strain SAP30, hits give low values
# [15] = S. cerevisiae deletion strains, locus YNL128W, strain TEP1, hits give low values
# [16] = S. cerevisiae deletion strains, locus YNL153C, strain GIM3, hits give low values
smiles,measurement,setting,value
NC(N)=Nc1ccc2[nH]c3c(c2c1)C[C@@]1(O)[C@H]2Cc4ccc(O)c5c4[C@@]1(CCN2CC1CC1)[C@H]3O5,normalized growth,[1],1.02
same,normalized growth,[2],1.07
same,normalized growth,[3],0.991
same,normalized growth,[4],0.986
same,normalized growth,[5],1.04
same,normalized growth,[6],1.01
same,normalized growth,[7],0.991
same,normalized growth,[8],1.01
same,normalized growth,[9],0.998
same,normalized growth,[10],0.985
same,normalized growth,[11],1
same,normalized growth,[12],1.03
same,normalized growth,[13],0.97
Oc1ccc(C2CNCc3sccc32)cc1O (stereo not drawn),normalized growth,[2],1.01
same,normalized growth,[3],0.962
same,normalized growth,[5],0.999
same,normalized growth,[6],1
same,normalized growth,[7],0.998
same,normalized growth,[14],1
same,normalized growth,[15],1.01
same,normalized growth,[16],0.963
same,normalized growth,[9],0.995
same,normalized growth,[10],0.995
same,normalized growth,[11],1
same,normalized growth,[12],0.892 (active)
same,normalized growth,[13],1
CCN(CC)CCNC(=O)COc1ccc(OC)cc1,normalized growth,[1],1
same,normalized growth,"S. cerevisiae deletion strains, locus YBR021W, strain FUR4, hits give low values",1.01
same,normalized growth,"S. cerevisiae deletion strains, locus YBR229C, strain ROT2, hits give low values",0.995
same,normalized growth,"S. cerevisiae deletion strains, locus YCL029C, strain bik1, hits give low values",0.983
same,normalized growth,"S. cerevisiae deletion strains, locus YDL035C, strain GPR1, hits give low values",1.02
same,normalized growth,"S. cerevisiae deletion strains, locus YDL074C, strain BRE1, hits give low values",0.989
same,normalized growth,"S. cerevisiae deletion strains, locus YDL101C, strain DUN1, hits give low values",0.993
same,normalized growth,"S. cerevisiae deletion strains, locus YDL134C, strain PPH21, hits give low values",1.01
same,normalized growth,"S. cerevisiae deletion strains, locus YDL185W, strain tfp1, hits give low values",0.964
same,normalized growth,"S. cerevisiae deletion strains, locus YDL192W, strain arf1, hits give low values",0.995
same,normalized growth,"S. cerevisiae deletion strains, locus YDR101C, strain arx1, hits give low values",0.973
same,normalized growth,[4],0.993
same,normalized growth,"S. cerevisiae deletion strains, locus YDR162C, strain NBP2, hits give low values",1.01
same,normalized growth,"S. cerevisiae deletion strains, locus YDR318W, strain mcm21, hits give low values",0.988
same,normalized growth,"S. cerevisiae deletion strains, locus YDR388W, hits give low values",0.997
same,normalized growth,"S. cerevisiae deletion strains, locus YDR502C, strain sam2, hits give low values",1.01
same,normalized growth,"S. cerevisiae deletion strains, locus YEL061C, strain CIN8, hits give low values",1
same,normalized growth,"S. cerevisiae deletion strains, locus YER110C, hits give low values",0.989
same,normalized growth,"S. cerevisiae deletion strains, locus YER155C, strain BEM2, hits give low values",0.998
same,normalized growth,"S. cerevisiae deletion strains, locus YER167W, strain BCK2, hits give low values",1.01
same,normalized growth,"S. cerevisiae deletion strains, locus YGL078C, strain dbp3, hits give low values",0.997
same,normalized growth,"S. cerevisiae deletion strains, locus YGL086W, strain mad1, hits give low values",1.02
same,normalized growth,"S. cerevisiae deletion strains, locus YGL248W, strain PDE1, hits give low values",0.995
same,normalized growth,[7],0.992
same,normalized growth,"S. cerevisiae deletion strains, locus YGR135W, strain pre9, hits give low values",1.01
same,normalized growth,"S. cerevisiae deletion strains, locus YGR229C, strain SMI1, hits give low values",1.01
same,normalized growth,"S. cerevisiae deletion strains, locus YGR252W, strain gcn5, hits give low values",1.15
same,normalized growth,"S. cerevisiae deletion strains, locus YHR030C, strain SLT2, hits give low values",0.995 and 0.975
same,normalized growth,"S. cerevisiae deletion strains, locus YHR079C, strain IRE1 (second series), hits give low values",0.986
same,normalized growth,"S. cerevisiae deletion strains, locus YHR079C, strain IRE1, hits give low values",0.965
same,normalized growth,"S. cerevisiae deletion strains, locus YHR094C, strain hxt1, hits give low values",0.981
same,normalized growth,"S. cerevisiae deletion strains, locus YHR129C, strain ARP1, hits give low values",0.994
same,normalized growth,"S. cerevisiae deletion strains, locus YHR200W, strain rpn10, hits give low values",0.989
same,normalized growth,"S. cerevisiae deletion strains, locus YIL066C, strain RNR3, hits give low values",0.999
same,normalized growth,"S. cerevisiae deletion strains, locus YIL073C, strain SPO22, hits give low values",0.974
same,normalized growth,"S. cerevisiae deletion strains, locus YIL125W, strain kgd1, hits give low values",1
same,normalized growth,"S. cerevisiae deletion strains, locus YIR030C, strain dcg1, hits give low values",0.999
same,normalized growth,"S. cerevisiae deletion strains, locus YJL095W, strain BCK1, hits give low values",0.983 and 0.978
same,normalized growth,"S. cerevisiae deletion strains, locus YJL134W, strain LCB3, hits give low values",0.994
same,normalized growth,"S. cerevisiae deletion strains, locus YJL168C, strain set2, hits give low values",0.981
same,normalized growth,"S. cerevisiae deletion strains, locus YJL187C, strain SWE1 (second series), hits give low values",0.984
same,normalized growth,"S. cerevisiae deletion strains, locus YJR043C, strain POL32, hits give low values",0.971
same,normalized growth,"S. cerevisiae deletion strains, locus YJR066W, strain TOR1, hits give low values",0.939
same,normalized growth,[8],0.983
same,normalized growth,"S. cerevisiae deletion strains, locus YKL009W, strain mrt4, hits give low values",1.02
same,normalized growth,"S. cerevisiae deletion strains, locus YKL068W, hits give low values",0.983
same,normalized growth,"S. cerevisiae deletion strains, locus YKL085W, strain MDH1 (second series), hits give low values",0.981
same,normalized growth,"S. cerevisiae deletion strains, locus YKL085W, strain MDH1, hits give low values",0.981
same,normalized growth,"S. cerevisiae deletion strains, locus YKL190W, strain CNB1, hits give low values",0.997
same,normalized growth,"S. cerevisiae deletion strains, locus YKR001C, strain vps1, hits give low values",1.02
same,normalized growth,"S. cerevisiae deletion strains, locus YLR039C, strain RIC1, hits give low values",1.06
same,normalized growth,"S. cerevisiae deletion strains, locus YLR058C, strain SHM2, hits give low values",1
same,normalized growth,"S. cerevisiae deletion strains, locus YLR102C, strain apc9, hits give low values",0.991
same,normalized growth,"S. cerevisiae deletion strains, locus YLR113W, strain HOG1, hits give low values",0.969
same,normalized growth,"S. cerevisiae deletion strains, locus YLR262C, strain YPT6, hits give low values",1.05
same,normalized growth,"S. cerevisiae deletion strains, locus YLR268W, strain sec22, hits give low values",0.96
same,normalized growth,"S. cerevisiae deletion strains, locus YLR330W, strain CHS5, hits give low values",0.989
same,normalized growth,"S. cerevisiae deletion strains, locus YLR342W, strain FKS1 (second series), hits give low values",1.06
same,normalized growth,"S. cerevisiae deletion strains, locus YLR371W, strain rom2, hits give low values",0.99
same,normalized growth,"S. cerevisiae deletion strains, locus YLR418C, strain cdc73, hits give low values",1.01
same,normalized growth,"S. cerevisiae deletion strains, locus YML016C, strain PPZ1, hits give low values",1.01
same,normalized growth,"S. cerevisiae deletion strains, locus YML032C, strain rad52, hits give low values",0.97
same,normalized growth,"S. cerevisiae deletion strains, locus YML124C, strain tub3, hits give low values",0.996
same,normalized growth,"S. cerevisiae deletion strains, locus YMR078C, strain ctf18, hits give low values",0.978
same,normalized growth,"S. cerevisiae deletion strains, locus YMR223W, strain ubp8, hits give low values",1.04
same,normalized growth,[14],0.982
same,normalized growth,"S. cerevisiae deletion strains, locus YMR307W, strain GAS1, hits give low values",1.05
same,normalized growth,"S. cerevisiae deletion strains, locus YNL067W, strain RPL9B, hits give low values",0.97
same,normalized growth,[15],0.994
same,normalized growth,[16],0.988
same,normalized growth,"S. cerevisiae deletion strains, locus YNL183C, strain NPR1, hits give low values",0.937
same,normalized growth,"S. cerevisiae deletion strains, locus YNL233W, strain BNI4, hits give low values",1.01
same,normalized growth,"S. cerevisiae deletion strains, locus YNL250W, strain rad50, hits give low values",0.993
same,normalized growth,"S. cerevisiae deletion strains, locus YNL271C, strain bni1, hits give low values",0.987
same,normalized growth,"S. cerevisiae deletion strains, locus YNL298W, strain CLA4, hits give low values",0.993
same,normalized growth,"S. cerevisiae deletion strains, locus YNL307C, strain MCK1, hits give low values",0.999
same,normalized growth,[12],0.992
same,normalized growth,"S. cerevisiae deletion strains, locus YNR052C, strain pop2, hits give low values",0.984
same,normalized growth,"S. cerevisiae deletion strains, locus YOL006C, strain TOP1, hits give low values",1.01
same,normalized growth,"S. cerevisiae deletion strains, locus YOL012C, strain htz1",0.754
same,normalized growth,"S. cerevisiae deletion strains, locus YOL147C, strain pex11, hits give low values",0.997
same,normalized growth,"S. cerevisiae deletion strains, locus YOR061W, strain CKA2, hits give low values",1.01
same,normalized growth,"S. cerevisiae deletion strains, locus YOR069W, strain VPS5, hits give low values",0.998
same,normalized growth,"S. cerevisiae deletion strains, locus YOR136W, strain idh2, hits give low values",1.01
same,normalized growth,"S. cerevisiae deletion strains, locus YOR144C, strain elg1, hits give low values",0.998
same,normalized growth,"S. cerevisiae deletion strains, locus YOR184W, strain ser1, hits give low values",0.983
same,normalized growth,"S. cerevisiae deletion strains, locus YOR231W, strain MKK1, hits give low values",0.964
same,normalized growth,"S. cerevisiae deletion strains, locus YOR316C, strain cot1, hits give low values",0.981
same,normalized growth,"S. cerevisiae deletion strains, locus YPL055C, strain LGE1, hits give low values",0.949
same,normalized growth,"S. cerevisiae deletion strains, locus YPL241C, strain CIN2, hits give low values",1.01
same,normalized growth,"S. cerevisiae deletion strains, locus YPL256C, strain CLN2, hits give low values",0.972
same,normalized growth,"S. cerevisiae deletion strains, locus YPR119W, strain clb2, hits give low values",0.99
same,normalized growth,"S. cerevisiae deletion strains, locus YPR141C, strain kar3, hits give low values",0.992
same,normalized growth,"S. cerevisiae deletion strains, locus YPR163C, strain tif3, hits give low values",0.994
same,normalized growth,"S. cerevisiae deletion strains, locus YPR167C, strain met16, hits give low values",0.975
same,normalized growth,"S. cerevisiae deletion strains, strain wtn01, hits give low values",0.962
same,normalized growth,"S. cerevisiae strains, strain wild type, hits give low values",1

# From PubChem BioAssay AID1159580 (chemical genetic matrix, 2015)
